# Test results taken from the supplement of paper PMC6555819.
# Test system: VDR:RXRa (NR concentration 270 nM, RXRa partner concentration 90 nM)
# Assay: PBM binding z-score (relative to random genomic background probes); higher = stronger binding; sequences stand for … in GC…GCGATTGACAGCGTAGAATGAAGG
# Experimental: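 Protein-binding microarray (Agilent 4x180K custom design, double-stranded 60-nt probes: 5' GC cap, 34-nt variable region, 24-nt constant primer region; full probe sequence given). Purified or IVT nuclear receptor:RXRα heterodimers (3:1 NR:RXRα, mostly 270:90 nM) or homodimers were incubated for 1 h in PBS with 2% milk and no ligand, then detected with Alexa488 antibodies. Fluorescence from o1-orientation probes (~5 replicates averaged) was converted to z-scores against 500 random hg19 background probes. Variable regions are seed direct-repeat (DR0–DR5) sites, all their single-nucleotide variants and half-site ablations.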
row,Sequence,PBM binding z-score
1,TCTTGGAGGACACGAAAGGTCAGAGCTCGACATC,3.58
2,GCAGAAAGGTGAAACGCAGGTAACTCAGGGTGGC,0.145
3,CCTAGTTGGTGAGGAGGTCACACACCGGATATGA,3.46
4,TCAAGTTGGTCAAAGGTCACACACTCGAAATGCG,5.58
5,GCGAGTGGGGCAAAGCAGGTTACCATAAGGTTGG,0.296
6,GCTGCTAGGTCAGGCTGGTCAGCTAACGGGTACG,0.677
7,CCAGACAGGTGAGAAAGTAACTCAGCCTCGATTA,0.0167
8,CCAGGCAGGTGAAAGGTAACTCAGTCTGGTACGC,0.277
9,CCTACTGGGCCAAAAAGGTCATAGATGCCGATAA,4.4
10,ACTATTAGTTGGCTTAGGGCAACCGATACGACGC,0.158
11,CCTCGGAGGACAGAAGGTCAGAGCGGTCCGCTTT,1.83
12,TCGAGTAGGTTAGGCGCATTCAGAATGGCGTCGA,-0.563
13,ACGATTAGTTGAGACGAGGGCAACCGATAGGTTG,0.249
14,CATACTGGGCCATTCAGAGGTCATTGATCATATG,4.15
15,TAGGCTAGGTCATGCGGGCCAGTATAGTGTCGGC,2.63
16,ATCTCTGGGTAAAAGTTCAGTGAATCCCGAGGAT,1.25
17,ACTAGCAGGCCAACTTTGGGTCACTCAAACAAAG,0.536
18,ACAGACAGGTGAGTGCAGGTAACTCAGCTGGACG,-0.127
19,CGTCCAAGGTAAAAGGTCAGTGAAGAGATGACGG,2.93
20,CCGACTGGGGCAGAAAGGTTACCGTACCATCCGG,0.919

row,Sequence,PBM binding z-score
1,TCGAGTAGGTTACTAATGGGGCATTCAGCTTTCT,0.0839
2,TCTATTAGTTGATTAGGGCAACCCAAACAGCGGA,0.694
3,ACAGACAGGTGAGTGAAGGTAACTGAGCTGGACG,-0.202
4,ACAGACAGCTGATGAAGGTAACTCAGGCTATCAT,-0.282
5,CCTAACGGGTCACGAGGTTATAGCACGACGAGCG,4.74
6,ACTAGCAGGCCAAGGTTCACTCAAGATTAGTCCG,2.01
7,GCAACTGGGGCATCAGCAGGTTACCATAACTTAA,-0.109
8,TCTTGTAGATCAGCAGGGTAAGAAAGCTGGCCAA,0.195
9,CCGAGTAGGTTATGGGGCATTTAGGCAACGGTGA,-0.0639
10,CGTCCAAGGTCAGAGTGGTCAGTGAATGCCGAGT,3.87
11,CGTCAAAATTCAAGGTAACGTAACAGAAAGCAGC,0.111
12,TCGAGTAGGTTACCAATGGGGCATTCGGCTTTCT,0.0858
13,GCTTACGGGTCAAAGGATATAGCATGAATAGAAT,3.16
14,GGAACGAGGGCATTCGAGTTGATAGCTTGGCGAT,3.55
15,AGAATGAGGTTAGACGTAGATCAGGGAAGAAAGT,0.639
16,GCTGCCAGGTCAACTGATGGTCAGCTAAAGCTCG,2.62
17,TTACCAAGGTGAAGGCCGTTGATCCCTCTGTAGA,-0.121
18,CCAAGCAGGCCAATCTGGGTCACTCAAGGCTTGA,0.733
19,TCTAGTTGGTCAAAGGACACACACTCGAAATGCG,1.05
20,TAGCCTAGGTCATTCAGAGGCCAGTATAGAAAGC,2.84
